An excerpt weighted towards active compounds, which were near 14% of everything screened.
AID923 = qHTS Assay for Allosteric/Competitive Inhibitors of Caspase-1: Spectroscopic Profiling in AFC Spectral Region; actives 1.1% (n = 75,000); AID 923, 2007; compound fluorescence, AFC spectral region (405/520 nm); Potency, µM (doses to about 57.5 µM), without a hit: at the top dose fluorescence increase, most hits filed as activators; note: potency is the fitted concentration of half-maximal effect; 0% is about no effect
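Baseline compound fluorescence (AFC region, 405 nm ex/520 nm em) taken from the intercept of kinetic reads with 50 nM caspase-1 and 5 uM Ac-WEHD-AFC; normalized to an on-plate AFC standard curve; compounds titrated up to 57 uM.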
HSD17B inhib = blocks hydroxysteroid 17-beta dehydrogenase activity; Q99714; recombinant HSD17B10, NADH fluorescence kinetic; Potency, µM (top dose mostly 57.1 µM), for inactives: top-dose activity change, negative = inhibition, most hits filed as inhibitors; actives 7.6% (n = 75,000);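 note: the protocol describes HADH2 (HSD17B10) and not the HSD17B4 of the title; potency is the fitted concentration of half-maximal effect; % is set by controls: 0 for no effect and ±100 for the full control effect; nearly all actives have a fitted effect of over 70% in size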
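20 nM HADH2, pH 9.0 Tris/Tween; cpd preinc 15 min RT; start w/ 1 mM NAD+ + 90 uM b-hydroxybutyryl-CoA; kinetic fluor ex360/em450 q30s x 4 min; delta last-first.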
4MU fluor = 4-MU region autofluorescence; max dye-equivalent concentration, M; compound autofluorescence, 340/450 nm, 4-MU equivalents; active compounds read high; AID 589; actives 11% (n = 59,000); in the data active = max dye-equivalent concentration above about 10 nM; inconclusive = mostly about 1.1 nM to 9.6 nM
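Compounds in 100 mM Tris, pH 8.0, sat 15 min at room temperature before fluorescence was read at 340 nm excitation/450 nm emission; a per-plate six-point 4-MU standard curve converted signals to dye-equivalent concentration at each compound concentration.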
HADH2 inh = inhibitors of human HADH2 dehydrogenase; Q99714; recombinant HADH2, NADH fluorescence, beta-hydroxybutyryl-CoA; actives 3.4% (n = 73,000); Potency, µM (series often up to 57.1 µM), for inactives: at the top dose activity change, negative = inhibition, hits mostly inhibitors; note: potency is the fitted concentration of half-maximal effect; % is set by controls: 0 for no effect and ±100 for the full control effect; nearly all actives have a fitted effect of over 60% in size
Target sequence (Q99714 whole entry, looked up, one chain of several): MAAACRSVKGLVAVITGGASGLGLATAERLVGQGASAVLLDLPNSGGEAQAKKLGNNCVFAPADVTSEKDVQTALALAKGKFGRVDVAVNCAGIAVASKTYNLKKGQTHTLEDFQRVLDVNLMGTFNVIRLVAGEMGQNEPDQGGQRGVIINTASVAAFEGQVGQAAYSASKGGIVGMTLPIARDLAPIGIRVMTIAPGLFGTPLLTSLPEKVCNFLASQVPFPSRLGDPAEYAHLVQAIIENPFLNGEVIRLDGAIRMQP
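NADH fluorescence (ex 360/em 450 nm) read every 30 s for 4 min; activity taken as last-minus-first time point difference. Enzyme 20 nM, NAD+ 1 mM, beta-hydroxybutyryl-CoA 90 uM, pH 9.0 Tris buffer.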
CRE Fsk mod = alters forskolin-stimulated CRE reporter signaling in CHO cells | CHO CRE-bla reporter (cAMP response element driving beta-lactamase), forskolin EC10, beta-lactamase ratio | Potency, µM (highest dose often 38.2 µM), inactives show at the top dose activity change, negative = inhibition, usual class: activators | actives 2.5% (n = 71,000) | AID 662; active = well fitted activation curve with a large enough effect in the signal ratio, with a control signal flat, not every such curve was filed as active; inconclusive = small, poorly fitted or top-dose-only effect, or effect the other way, or a change in a side signal; the % refers to the signal ratio; note: potency is the fitted concentration of half-maximal effect; % of control where 0% means no effect
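Cells were plated overnight at 37 °C, exposed to compound titrations plus EC10 NKH 477 for 3 h, then given CCF4 dye for 2 h at room temperature. Blue/green (460/530 nm) ratio was converted to %Activity and AC50 values calculated.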
A350 fluor = A350 region autofluorescence | Compound autofluorescence, 340/450 nm, Alexa 350 dye-equivalents; active compounds read high | max dye-equivalent concentration, M | actives 11% (n = 59,000) | AID 590; in the data active = max dye-equivalent concentration above about 10 nM; inconclusive = mostly about 1.1 nM to 9.6 nM
An asterisk follows results filed as active; i = inactive; u = inconclusive; x = not tested or not shown; [ ] = dose if it differs, or a comment. Unless noted, calls come from the whole dose curve; as a rule, active = well fitted curve in the direction sought with a large enough effect; inconclusive = small, poorly fitted or top-dose-only effect, or another doubt; inactive = no such curve, though single readings can be large; an effect the other way counts as inactive or inconclusive.

SMILES | AID923 | HSD17B inhib | 4MU fluor | HADH2 inh | CRE Fsk mod | A350 fluor
CNc1cc(-c2ccccc2C(F)(F)F)ncn1 | 3% | -14% | i | -2% | -7% | i
CCOC(=O)c1ccc(NC(=O)CN2CCN(CCN=CC3=C(O)CC(C)(C)CC3=O)CC2)cc1 | 0% | u | 1.8e-08M* | u | -2% | 2e-08M*
Cc1c(NC(=O)COC(=O)c2cc3c4ccccc4n(C)c3s2)c(=O)n(-c2ccccc2)n1C | -4% | 16µM* | 5.7e-08M* | u | u | 5.6e-08M*
O=c1c(O)c(-c2ccc(O)c(O)c2)oc2ccccc12 | 2% | -23% | i | 0.13µM* | u | i
COc1cccc(NC(=O)NC2(C(F)(F)F)Oc3ccccc3O2)c1 | 1% | 25µM* | 1.3e-07M* | u | u | 1.2e-07M*
Cc1ccc(C)c(NS(=O)(=O)c2cc(C(=O)O)ccc2Cl)c1 | 0% | 9% | x | -3% | x | x
CCOC(=O)C1Cc2c([nH]c3ccccc23)CN1 (configuration not stated) | 2% | u | 3.5e-08M* | -2% | u | 4.6e-08M*
Cc1nn2cnc3sc4c(c3c2nc1=O)CCCC4 | x | x | i | x | x | u
CCC(=O)Nc1ccc2oc(-c3ccccc3Br)nc2c1 | 2% | u | x | 58% | 19% | x
CCN(CC)Cc1ccc(Nc2ccnc3cc(Cl)ccc23)cc1O | -1% | 0% | x | x | x | x
COc1ccc2[nH]c(C)c(C(=O)CN3CCc4cc(OC)c(OC)cc4C3)c2c1 | x | x | 8.1e-08M* | x | x | 9.8e-08M*
NC(Cc1ccccc1)(C(=O)O)C(=O)O | 2%[11.5 µM] | 0%[11.4 µM] | i | 6%[11.4 µM] | -29%[7.6 µM] | i
N#C/C(C(=O)c1ccccc1)=C1/CCCN1 | 1% | 1% | x | -3%[11.4 µM] | u | x
COC(=O)N1CCC2(CC1)CN(c1ccccc1)C2 | 1% | 2% | i | u | u | i
CCN(CC)CCCNC(=O)c1cc2c(=O)n(C)c3ccccc3c2n1C | -1% | 32µM* | x | 1% | u | x
COc1ccccc1CCn1c(=O)c(-c2ccccc2)nc2cncnc21 | 3% | -8% | i | -4% | u | i
CCCCCn1c(CN2CCCCC2C)nc2c1c(=O)n(C)c(=O)n2C (configuration not stated) | -3% | 9% | i | 6% | u | i
CCCCn1c(C(C)NC(=O)CC)nc2ccccc21 (configuration not stated) | 0% | 2% | x | 0% | -11% | x
O=C(NCc1ccccn1)c1ccc2ccccc2n1 | -1% | 4% | x | 11% | 8% | x
Brc1cc2c(cc1Cn1c(-c3cncs3)nc3ccccc31)OCO2 | 0% | -25% | i | 10% | 2µM* | i
C=C[C@]1(C)CC(=O)[C@@]2(O)[C@@]3(C)C(O)CCC(C)(C)C3C(O)C(OC(C)=O)[C@@]2(C)O1 (some centres not stated) | 0% | 6% | x | x | x | x
COc1cccc(-c2nccc(NCc3cccs3)n2)c1 | 1% | 0% | i | 0% | -3% | i
CC1(C)Cc2c(sc3ncn4nc(CCC(=O)O)c(=O)nc4c23)CO1 | -1% | 32µM* | 1.3e-08M* | -8% | -16% | 1.4e-08M*
Cc1cc(O)c(C(C)C)cc1N=Cc1ccccc1O | 1%[11.5 µM] | -3%[11.4 µM] | i | -16%[11.4 µM] | 2%[7.6 µM] | i
CCSc1nc2sc3c(c2c(=O)n1C1CCCCC1)CCN(C)C3 | x | x | 2.1e-08M* | x | x | 2.5e-08M*
COc1cccc(-c2nccc(NCc3cccnc3)n2)c1 | 1% | 20µM* | u | u | 12% | u
NC(=O)c1c(NC(=O)CSc2nnc(Cc3ccccc3)n2Cc2ccco2)sc2c1CCC2 | 12% | 32µM* | i | u | -25% | i
COc1cc(OC)c2cc(-c3ccncc3)cnc2c1 | 16% | 32µM* | x | 32µM* | 5µM* | x
